Results taken from PubChem BioAssay AID1159580 (chemical genetic matrix, 2015).
In all, about 5,500 compounds went through this assay and about 2,000 (36%) were called active. Inconclusive results (about 18%) are left out. Cut-off read from the data, not from the text of the source: active = normalized growth mostly below about 0.91 (no sharp cut-off); inconclusive = no clear call, values can overlap the other calls; inactive = mostly above about 0.92. The list shows a part of the results.

Test: chemical genetic growth profiling, strain panel (AID 1159580);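 note: tested at 20 µM; growth read once vehicle control cultures reached saturation at 30 °C; 1 = growth at the plate median or of vehicle wells; lower values mean less growth of the strain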
Conditions: growth OD

Measured: normalized growth

COc1cc(C(=O)O)c(O)c2c1OCO2
inactive: S. cerevisiae deletion strains, locus YAL013W, strain DEP1, hits give low values 1.01 | S. cerevisiae deletion strains, locus YBR021W, strain FUR4, hits give low values 0.999 | S. cerevisiae deletion strains, locus YBR229C, strain ROT2, hits give low values 0.999 | S. cerevisiae deletion strains, locus YCL029C, strain bik1, hits give low values 0.995 | S. cerevisiae deletion strains, locus YDL035C, strain GPR1, hits give low values 1.02 | S. cerevisiae deletion strains, locus YDL074C, strain BRE1, hits give low values 1.05 | S. cerevisiae deletion strains, locus YDL101C, strain DUN1, hits give low values 1.01 | S. cerevisiae deletion strains, locus YDL134C, strain PPH21, hits give low values 1.01 | S. cerevisiae deletion strains, locus YDL185W, strain tfp1, hits give low values 1 | S. cerevisiae deletion strains, locus YDL192W, strain arf1, hits give low values 1 | S. cerevisiae deletion strains, locus YDR101C, strain arx1, hits give low values 0.989 | S. cerevisiae deletion strains, locus YDR150W, strain NUM1, hits give low values 1.01 | S. cerevisiae deletion strains, locus YDR162C, strain NBP2, hits give low values 1.02 | S. cerevisiae deletion strains, locus YDR318W, strain mcm21, hits give low values 1 | S. cerevisiae deletion strains, locus YDR388W, hits give low values 1 | S. cerevisiae deletion strains, locus YDR502C, strain sam2, hits give low values 0.999 | S. cerevisiae deletion strains, locus YEL061C, strain CIN8, hits give low values 1 | S. cerevisiae deletion strains, locus YER110C, hits give low values 1 | S. cerevisiae deletion strains, locus YER155C, strain BEM2, hits give low values 1 | S. cerevisiae deletion strains, locus YER167W, strain BCK2, hits give low values 1.01 | S. cerevisiae deletion strains, locus YGL078C, strain dbp3, hits give low values 1.01 | S. cerevisiae deletion strains, locus YGL086W, strain mad1, hits give low values 1 | S. cerevisiae deletion strains, locus YGL248W, strain PDE1, hits give low values 1.01 | S. cerevisiae deletion strains, locus YGR078C, strain PAC10, hits give low values 1.03 | S. cerevisiae deletion strains, locus YGR135W, strain pre9, hits give low values 0.996 | S. cerevisiae deletion strains, locus YGR229C, strain SMI1, hits give low values 1.02 | S. cerevisiae deletion strains, locus YGR252W, strain gcn5, hits give low values 1.02 | S. cerevisiae deletion strains, locus YHR030C, strain SLT2, hits give low values 1.01 | S. cerevisiae deletion strains, locus YHR079C, strain IRE1 (second series), hits give low values 1 | S. cerevisiae deletion strains, locus YHR094C, strain hxt1, hits give low values 1 | S. cerevisiae deletion strains, locus YHR129C, strain ARP1, hits give low values 1.01 | S. cerevisiae deletion strains, locus YHR200W, strain rpn10, hits give low values 1.01 | S. cerevisiae deletion strains, locus YIL066C, strain RNR3, hits give low values 1.02 | S. cerevisiae deletion strains, locus YIL073C, strain SPO22, hits give low values 1.02 | S. cerevisiae deletion strains, locus YIL125W, strain kgd1, hits give low values 1 | S. cerevisiae deletion strains, locus YIR030C, strain dcg1, hits give low values 1 | S. cerevisiae deletion strains, locus YJL095W, strain BCK1, hits give low values 1.01 | S. cerevisiae deletion strains, locus YJL134W, strain LCB3, hits give low values 1 | S. cerevisiae deletion strains, locus YJL168C, strain set2, hits give low values 1 | S. cerevisiae deletion strains, locus YJL187C, strain SWE1 (second series), hits give low values 1.01 | S. cerevisiae deletion strains, locus YJR043C, strain POL32, hits give low values 1.02 | S. cerevisiae deletion strains, locus YJR075W, strain HOC1, hits give low values 1 | S. cerevisiae deletion strains, locus YKL009W, strain mrt4, hits give low values 1.01 | S. cerevisiae deletion strains, locus YKL068W, hits give low values 1.01 | S. cerevisiae deletion strains, locus YKL085W, strain MDH1 (second series), hits give low values 1 | S. cerevisiae deletion strains, locus YKL085W, strain MDH1, hits give low values 1 | S. cerevisiae deletion strains, locus YKL190W, strain CNB1, hits give low values 1.01 | S. cerevisiae deletion strains, locus YKR001C, strain vps1, hits give low values 1.01 | S. cerevisiae deletion strains, locus YLR039C, strain RIC1, hits give low values 1.04 | S. cerevisiae deletion strains, locus YLR058C, strain SHM2, hits give low values 1.01 | S. cerevisiae deletion strains, locus YLR102C, strain apc9, hits give low values 1 | S. cerevisiae deletion strains, locus YLR262C, strain YPT6, hits give low values 1.03 | S. cerevisiae deletion strains, locus YLR268W, strain sec22, hits give low values 1 | S. cerevisiae deletion strains, locus YLR330W, strain CHS5, hits give low values 1.01 | S. cerevisiae deletion strains, locus YLR342W, strain FKS1 (second series), hits give low values 1.01 | S. cerevisiae deletion strains, locus YLR371W, strain rom2, hits give low values 1.02 | S. cerevisiae deletion strains, locus YLR418C, strain cdc73, hits give low values 1 | S. cerevisiae deletion strains, locus YML016C, strain PPZ1, hits give low values 1.01 | S. cerevisiae deletion strains, locus YML032C, strain rad52, hits give low values 1.02 | S. cerevisiae deletion strains, locus YML124C, strain tub3, hits give low values 0.998 | S. cerevisiae deletion strains, locus YMR078C, strain ctf18, hits give low values 1 | S. cerevisiae deletion strains, locus YMR223W, strain ubp8, hits give low values 1.01 | S. cerevisiae deletion strains, locus YMR263W, strain SAP30, hits give low values 1.02 | S. cerevisiae deletion strains, locus YMR307W, strain GAS1, hits give low values 0.961 | S. cerevisiae deletion strains, locus YNL067W, strain RPL9B, hits give low values 1.01 | S. cerevisiae deletion strains, locus YNL128W, strain TEP1, hits give low values 1.02 | S. cerevisiae deletion strains, locus YNL153C, strain GIM3, hits give low values 1.02 | S. cerevisiae deletion strains, locus YNL233W, strain BNI4, hits give low values 1.01 | S. cerevisiae deletion strains, locus YNL250W, strain rad50, hits give low values 1.01 | S. cerevisiae deletion strains, locus YNL271C, strain bni1, hits give low values 1.01 | S. cerevisiae deletion strains, locus YNL298W, strain CLA4, hits give low values 1.01 | S. cerevisiae deletion strains, locus YNL307C, strain MCK1, hits give low values 1.01 | S. cerevisiae deletion strains, locus YNL322C, strain KRE1, hits give low values 1.01 | S. cerevisiae deletion strains, locus YNR052C, strain pop2, hits give low values 1.01 | S. cerevisiae deletion strains, locus YOL006C, strain TOP1, hits give low values 0.995 | S. cerevisiae deletion strains, locus YOL012C, strain htz1 1.11 | S. cerevisiae deletion strains, locus YOL147C, strain pex11, hits give low values 0.998 | S. cerevisiae deletion strains, locus YOR061W, strain CKA2, hits give low values 1.01 | S. cerevisiae deletion strains, locus YOR069W, strain VPS5, hits give low values 1.01 | S. cerevisiae deletion strains, locus YOR136W, strain idh2, hits give low values 1 | S. cerevisiae deletion strains, locus YOR144C, strain elg1, hits give low values 0.997 | S. cerevisiae deletion strains, locus YOR184W, strain ser1, hits give low values 1.01 | S. cerevisiae deletion strains, locus YOR316C, strain cot1, hits give low values 1.01 | S. cerevisiae deletion strains, locus YPL055C, strain LGE1, hits give low values 1.04 | S. cerevisiae deletion strains, locus YPL241C, strain CIN2, hits give low values 1.01 | S. cerevisiae deletion strains, locus YPR119W, strain clb2, hits give low values 0.997 | S. cerevisiae deletion strains, locus YPR141C, strain kar3, hits give low values 1.01 | S. cerevisiae deletion strains, locus YPR163C, strain tif3, hits give low values 1 | S. cerevisiae deletion strains, locus YPR167C, strain met16, hits give low values 1.01 | S. cerevisiae deletion strains, strain wtn01, hits give low values 0.982 | S. cerevisiae strains, strain wild type, hits give low values 1.02
